S2 tox = reduces viability in counter-screen for ATXN expression inhibitors | S2 cells (HEK-293 line with an ATXN2-luciferase reporter) viability, CellTiter-Fluor protease fluorescence, 24 h | Potency, µM (doses to about 56.7 µM), actives largely listed as cytotoxic | 400,000 tested, 0.49% active | AID 651635; note: nearly all actives have a fitted effect of over 40% in size
TGFb inhibitor = inhibitors of TGF-b signaling. Potency, µM (series often up to 46.1 µM), hits mostly inhibitors. HepG2 CAGA-GFP TGF-b/SMAD3 reporter, GFP fluorescence, 18 h; TGF-beta stimulated, 500 pg/mL final. 410,000 tested, 1.2% active; note: nearly all actives have a fitted effect of over 65% in size
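Cell-based qHTS in HEPG2 carrying a CAGA-GFP Smad reporter; compounds added before 500 pg/mL final TGF-beta, 18 h incubation at 37 degrees C, GFP fluorescence quantified per cell by imaging cytometry.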
ATXN2 expr inh = ATXN2 expression inhibition. HEK-293 ATXN2-luciferase reporter, luminescence, 24 h. Potency, µM (titrated, usually from 57 µM), most hits filed as inhibitors. 360,000 tested, 0.72% active. AID 1745845; note: nearly all actives have a fitted effect of over 55% in size
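qHTS (up to 57 uM final) was run with 24 h compound exposure of reporter cells at 37 °C. Each well was multiplexed: SteadyGlo luminescence measured ATXN2-luciferase expression after a fluorogenic Gly-Phe-AFC viability readout (25 uM final).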
HepG2 tox = HepG2 cytotoxicity, counter-screen for TGF-b inhibitors | HepG2 CAGA-GFP viability, ATP luminescence, 18 h | Potency, µM (highest dose often 46.1 µM), hits mostly cytotoxic | 410,000 tested, 0.76% active
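HepG2 CAGA-GFP cells (1000/well, DMEM with 1% FBS) received compound, then TGF-beta at 500 pg/mL final, and were incubated 18 hours at 37 degrees C. Viability was read by CellTiter-Glo luminescence. Media-only wells were set as complete cell-killing and DMSO as no toxicity.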
RORgamma inh = ROR gamma (mouse) transcription inhibition; P51450; Drosophila S2 Gal4-RORgamma UAS-luciferase reporter, 20 h; Potency, µM (top dose mostly 53.6 µM), most hits filed as inhibitors; 310,000 tested, 5.4% active; AID 2551; note: nearly all actives have a fitted effect of over 60% in size
Target sequence (P51450 whole entry, looked up, the tested form may be a part): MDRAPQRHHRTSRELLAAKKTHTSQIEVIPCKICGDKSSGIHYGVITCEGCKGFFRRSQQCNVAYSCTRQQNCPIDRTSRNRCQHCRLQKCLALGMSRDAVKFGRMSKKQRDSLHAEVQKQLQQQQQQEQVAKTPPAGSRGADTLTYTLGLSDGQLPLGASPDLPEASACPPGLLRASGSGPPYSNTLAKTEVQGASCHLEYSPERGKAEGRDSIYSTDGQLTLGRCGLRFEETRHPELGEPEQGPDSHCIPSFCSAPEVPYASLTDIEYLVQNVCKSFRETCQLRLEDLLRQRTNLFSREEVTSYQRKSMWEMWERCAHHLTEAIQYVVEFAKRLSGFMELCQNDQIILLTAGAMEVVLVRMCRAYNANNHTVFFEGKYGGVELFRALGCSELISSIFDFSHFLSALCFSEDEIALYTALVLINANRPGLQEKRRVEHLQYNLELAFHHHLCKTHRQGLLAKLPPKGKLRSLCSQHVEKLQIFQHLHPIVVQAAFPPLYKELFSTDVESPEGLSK
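In this cell-based reporter format, copper sulfate (700 uM final) drives Gal4–ROR gamma fusion expression from a metallothionein promoter in Drosophila Schneider cells; compounds preincubated 1 hr, reporter read after 20 hr at ambient temperature.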
VP16 counter = counter-screen for ROR gamma inhibitors: Gal4-VP16 reporter; Drosophila S2 Gal4-VP16 UAS-luciferase, luminescence, 20 h; Potency, µM (series often up to 53.6 µM), actives largely listed as inhibitors; 310,000 tested, 3.5% active; AID 2546;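 note: Gal4-VP16 expression switched on by copper sulfate through the metallothionein promoter; nearly all actives have a fitted effect of over 50% in size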
Each line names hits and unclear results; the compound was inactive in the other large screens. The list is not random: actives were taken first. Their share in the collection is about 6.1%. Calls come from the whole dose curve; as a rule, active = well fitted curve in the direction sought with a large enough effect; inconclusive = small, poorly fitted or top-dose-only effect, or another doubt; inactive = no such curve, though single readings can be large; an effect the other way counts as inactive or inconclusive.

COc1ccccc1-n1c(=O)c(C#N)c(-c2ccc([N+](=O)[O-])cc2)c2cc(C(=O)c3cc(F)ccc3O)cnc21	none
Oc1c(I)cc(I)c2cccnc12	RORgamma inh 2.51µM, VP16 counter 4.47µM
Cc1cc(C(=O)N/N=C/c2cccc(Cl)c2Cl)no1	none
Cc1ccc(Cn2c(C)c3cnn(CC(=O)N4CCN(c5ccc(F)cc5)CC4)c(=O)c3c2C)cc1	TGFb inhibitor inconclusive (no result: S2 tox, ATXN2 expr inh, RORgamma inh, VP16 counter)
O=C(/C=C/c1ccccc1)NC(=S)Nc1ccccc1C(=O)NC1CCCCC1	ATXN2 expr inh inconclusive, RORgamma inh 11.2µM, VP16 counter inconclusive
C/C(=N\NC(=O)c1cccc(S(=O)(=O)N2CCCC2)c1)c1cccs1	RORgamma inh 13µM, VP16 counter inconclusive
COc1ccc(C(=O)N/C(N)=N/c2nc3ccccc3o2)cc1	RORgamma inh 8.9µM, VP16 counter inconclusive
CCc1nc(N2CCN(C(=O)CCl)CC2)c2c3c(sc2n1)CC(C)CC3 (stereo not given)	TGFb inhibitor inconclusive, HepG2 tox 17.8µM, RORgamma inh 15.8µM, VP16 counter inconclusive (no result: S2 tox)
Cc1ccc(N2C(=O)c3ccc(C(=O)N4CCN(c5cccc(C)c5C)CC4)cc3C2=O)cc1	TGFb inhibitor inconclusive, RORgamma inh inconclusive, VP16 counter 20µM
Cc1ccc(C(=O)C(c2ccccc2)N2Cc3ccccc3C2=N)cc1 (stereo not given)	S2 tox 14µM, TGFb inhibitor inconclusive, RORgamma inh 4µM, VP16 counter 10µM
CC(C)c1ccccc1NC(=S)NC1CCCCC1	RORgamma inh 0.45µM, VP16 counter 10µM
Cc1nn(Cc2ccc(F)cc2)c(C)c1NC(=O)c1cc(-c2ccc3c(c2)OCO3)on1	RORgamma inh inconclusive
COc1ccc(C)cc1NC(=O)C(=O)NCC(c1cccnc1)N1CCN(c2ccccc2F)CC1 (stereo not given)	TGFb inhibitor inconclusive (no result: S2 tox, ATXN2 expr inh, RORgamma inh, VP16 counter)
CC(=O)NC(=S)Nc1ccccc1C(=O)NC1CCCCC1	none
CCN(CC)S(=O)(=O)c1cccc(C(=O)N/N=C/c2ccccn2)c1	S2 tox inconclusive, RORgamma inh 8.91µM, VP16 counter inconclusive
Cc1cnc(SCc2ccccn2)nc1C1CCCN(Cc2ccsc2)C1 (stereo not given)	none (no result: TGFb inhibitor, ATXN2 expr inh, HepG2 tox, RORgamma inh, VP16 counter)
N#Cc1ccc(C(=O)N/N=C/c2cn(CC(=O)O)c3ccccc23)c(F)c1	none
Cc1ccc(S(=O)(=O)NCc2ccncc2)cc1	TGFb inhibitor inconclusive, VP16 counter 7.94µM
Cn1cc(/C=N/NC(=O)c2ccc(C#N)cc2F)c2ccccc21	RORgamma inh 5µM, VP16 counter inconclusive
Cc1cc(NCc2ccccn2)n2nc(C)c(-c3ccccc3)c2n1	S2 tox inconclusive, TGFb inhibitor 11µM, ATXN2 expr inh inconclusive, RORgamma inh 0.71µM, VP16 counter 0.32µM
CCN(c1ccccc1)S(=O)(=O)c1ccc(C(=O)Nc2cccc(NC(C)=O)c2)cc1	S2 tox inconclusive (no result: RORgamma inh, VP16 counter)
CC1=C(C(N)=O)C(c2ccc(C(C)C)cc2)n2nc(SCc3ccccc3F)nc2N1 (stereo not given)	none (no result: RORgamma inh, VP16 counter)
CCOC(=O)CSc1nnc(-c2ccccc2NC(=O)c2ccccc2)o1	none
O=C(c1ccc2c3n(nc2c1)-c1ccccc1CO3)N1CCOCC1	HepG2 tox 7.94µM, RORgamma inh inconclusive
CC(=O)N1CCN(c2csc3ccc(F)cc3c2=O)CC1	S2 tox inconclusive (no result: RORgamma inh, VP16 counter)
Cc1ccc2c(c1)c1c3n2CCN(C(=O)CCl)C3CCC1 (stereo not given)	S2 tox inconclusive, TGFb inhibitor inconclusive, RORgamma inh 2.51µM, VP16 counter 11.2µM
CCCOc1ccc(C2c3c(oc4ccccc4c3=O)C(=O)N2c2nc(C)c(C(=O)OCC)s2)cc1 (stereo not given)	none (no result: RORgamma inh, VP16 counter)
CCN(CC)C(=S)SCC(=O)Nc1nc(-c2ccccc2)c(-c2ccccc2)o1	TGFb inhibitor inconclusive, ATXN2 expr inh inconclusive, RORgamma inh 4.47µM, VP16 counter 8.91µM
CNC(=S)N1CCC(NC(=O)C23CC4CC(CC(C4)C2)C3)CC1	none
C/C(=N\NC(=O)c1ccc([N+](=O)[O-])c(C)c1)c1ccccc1Cl	RORgamma inh 7.94µM, VP16 counter inconclusive
CC(NC(=O)NNC(N)=S)(C(F)(F)F)C(F)(F)F	RORgamma inh inconclusive, VP16 counter 20µM
Cc1ccccc1C(O)c1ccncc1 (stereo not given)	HepG2 tox 17.8µM

Screens as filed in PubChem.
